Measured values from PubChem BioAssay (NCATS).
Results filed as inconclusive are left out. A number with no mark means an inactive call. The call rests on the fitted dose curve; in most records, active means well fitted inhibition curve with a large enough effect; inconclusive means small, poorly fitted or top-dose-only effect; inactive means flat fitted curve, though single readings scatter.

Each compound was assayed on CP315 (assay: qHTS profiling for inhibitors of Plasmodium falciparum proliferation (AID 504749;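 further: 0% = DMSO vehicle and full inhibition = artemisinin control; nearly all actives have a fitted effect of over 60% in size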)). Settings: P. falciparum in erythrocytes, SYBR Green DNA, 72 h; series mostly up to 28.7 µM; activity, negative = inhibition: at the top concentration.
How it was run: (§1)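 Parasite proliferation within erythrocytes, 72 h exposure. Endpoint: SYBR Green I fluorescence after overnight lysis at room temperature. Controls: 0.29 uM artemisinin, DMSO.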

SMILES	activity, negative = inhibition
CCCCCc1ccc(C)cc1O	-7.74%
C=CC(C)(O)CC/C=C(\C)CCC=C(C)C (configuration not stated)	0.0566%
Cc1ccc(S(=O)(=O)NCl)cc1	-11.5%
CN1c2c(nc(N)[nH]c2=O)NCC1CNc1ccc(C(=O)NC(CCC(=O)O)C(=O)O)cc1 (configuration not stated)	-4.52%
NC(=O)[C@@H]1CCCN1C(=O)[C@H](Cc1cnc[nH]1)NC(=O)[C@@H]1CCC(=O)N1	0.49%
CN(C)CCOc1ccc(/C(=C(/CCCl)c2ccccc2)c2ccccc2)cc1	0.948%
CC1(O)CCC(C(C)(C)O)CC1 (configuration not stated)	2.12%
COc1ccccc1N1CCN(CCCC(=O)c2ccc(F)cc2)CC1	0.406%
CC(C)[C@@H](N)C(=O)O	1.3%
CN(C)c1ccc(C(=C2C=CC(=[N+](C)C)C=C2)c2c(O)c(S(=O)(=O)[O-])cc3cc(S(=O)(=O)O)ccc23)cc1	-7.81%
COc1cc(S(C)=O)ccc1-c1nc2ncccc2[nH]1 (configuration not stated)	-18.4%
Oc1cc(O)cc(O)c1	1.83%
N[C@H](CC(=O)O)C(=O)O	3.07%
C/C=C/C=C/C(=O)O	-1.7%
C=C(C)C1CC=C(C)CC1 (configuration not stated)	1.8%
Nc1ncnc2c1ncn2[C@H]1CC[C@@H](CO)O1	-4.15%
NCC[C@H](O)C(=O)N[C@@H]1C[C@H](N)[C@@H](O[C@H]2O[C@H](CN)CC[C@H]2N)[C@H](O)[C@H]1O[C@H]1O[C@H](CO)[C@@H](O)[C@H](N)[C@H]1O	-4.19%
[O]=[Bi][O]C(=O)[O][Bi]=[O]	-0.909%
Cc1c(Cl)cccc1Nc1ncccc1C(=O)O	-4.84%
CC1(C)S[C@@H]2[C@H](NC(=O)C3(N)CCCCC3)C(=O)N2[C@H]1C(=O)O	-16.1%
CCCCCCCCCCCC(=O)OCC(O)CO (configuration not stated)	-0.0909%
COc1ccc(C(=O)c2ccc(C)cc2)c(O)c1	-3.73%
O=C1NCCN1c1ncc([N+](=O)[O-])s1	-2.39% [at 12.8 µM]

The compounds below were run on CP325 in the same assay as above. Settings: P. falciparum in erythrocytes, SYBR Green DNA, 72 h; series mostly up to 28.7 µM; activity, negative = inhibition: at the top concentration.
How it was run: as §1

SMILES	activity, negative = inhibition
CCCOC(=O)c1ccccc1O	-8.59%
COc1cc2c(cc1OC)[C@@H](Cc1cc(OC)c(OC)c(OC)c1)[N+](C)(CCCOC(=O)CC/C=C/CCC(=O)OCCC[N+]1(C)CCc3cc(OC)c(OC)cc3[C@H]1Cc1cc(OC)c(OC)c(OC)c1)CC2 (some centres not stated)	0.131%
OC[C@H]1O[C@@](CO)(O[C@H]2O[C@H](CO)[C@@H](O)[C@H](O)[C@H]2O)[C@@H](O)[C@@H]1O	-11.9%
CCC(Cc1c(I)cc(I)c(O)c1I)C(=O)O (configuration not stated)	-0.862%
Nc1ncnc2c1ncn2CCOCP(=O)(O)O	-1.48%
O=C(O)CCC/C=C\C[C@@H]1[C@@H](/C=C/[C@@H](O)COc2cccc(Cl)c2)[C@H](O)C[C@@H]1O	-9.95%
N=C(N)n1cccn1	-7.07%
CCSc1ccc2c(c1)N(CCCN1CCN(C)CC1)c1ccccc1S2	6.21% [at 12.8 µM]
CC(C)c1nc(N(C)S(C)(=O)=O)nc(-c2ccc(F)cc2)c1/C=C/C(O)CC(O)CC(=O)O (configuration not stated)	0.0437%
CCOC(C)OCC	-0.511%
NCCN	-2.31%
CC(CC=O)CCCC(C)(C)O (configuration not stated)	-3.07%
CC(C)(COP(=O)(O)OP(=O)(O)OC[C@H]1O[C@@H](n2cnc3c(N)ncnc32)[C@H](O)[C@@H]1OP(=O)(O)O)C(O)C(=O)NCCC(=O)NCCS (some centres not stated)	-2.84%
O=C1c2ccccc2CN2C(=O)c3ccccc3CN12	3.48%
O=C1c2ccccc2C(=O)C1c1ccc(F)cc1	-13.8%
CNC(=O)C[C@@H](N)C(=O)N[C@@H](C(=O)N[C@@H]1C(=O)N2[C@@H]1SC(C)(C)[C@@H]2C(=O)O)c1ccc(O)cc1	-9.04%
CCCCCc1ccc(C)cc1O	15.7%
C=CC(C)(O)CC/C=C(\C)CCC=C(C)C (configuration not stated)	-3.29%
Cc1ccc(S(=O)(=O)NCl)cc1	-0.854%
CN1c2c(nc(N)[nH]c2=O)NCC1CNc1ccc(C(=O)NC(CCC(=O)O)C(=O)O)cc1 (configuration not stated)	-0.282%
NC(=O)[C@@H]1CCCN1C(=O)[C@H](Cc1cnc[nH]1)NC(=O)[C@@H]1CCC(=O)N1	1.55%
CN(C)CCOc1ccc(/C(=C(/CCCl)c2ccccc2)c2ccccc2)cc1	-1.36%
CC1(O)CCC(C(C)(C)O)CC1 (configuration not stated)	-0.793%
COc1ccccc1N1CCN(CCCC(=O)c2ccc(F)cc2)CC1	-0.337%
CC(C)[C@@H](N)C(=O)O	-2.53%
CN(C)c1ccc(C(=C2C=CC(=[N+](C)C)C=C2)c2c(O)c(S(=O)(=O)[O-])cc3cc(S(=O)(=O)O)ccc23)cc1	-8.73%
COc1cc(S(C)=O)ccc1-c1nc2ncccc2[nH]1 (configuration not stated)	0.192%
Oc1cc(O)cc(O)c1	-3.5%
N[C@H](CC(=O)O)C(=O)O	6.31%
